Among the data in PubChem BioAssay (NCI) are growth values, retold here.

Common to all, as to test: NCI-60 one-dose screen, 48 h (100 = growth as untreated, 0 = no growth, -100 = all killed)
The subject of assay [1] is HOP-92 NSCLC. Conditions: 10 µM unless noted.
The test system of assay [2] is COLO 205 colon. The settings on record: 10 µM.
In assay [3] the test system is MALME-3M melanoma. Conditions: 10 µM unless noted.
The test system of assay [4] is RXF 393 renal. The settings on record: 10 µM unless noted.
Assay [5] concerns M14 melanoma. The settings on record: 10 µM unless noted.
The test system of assay [6] is U251 CNS. Conditions: 10 µM unless noted.
The subject of assay [7] is EKVX NSCLC. The settings on record: 10 µM unless noted.
Assay [8] has as its system TK-10 renal. Conditions: 10 µM unless noted.
The subject of assay [9] is CAKI-1 renal. Conditions: 10 µM unless noted.
Assay [10] has as its system CCRF-CEM leukemia. The settings on record: 10 µM unless noted.
Assay [11] deals with MOLT-4 leukemia. Conditions: 10 µM.
Assay [12] concerns SR leukemia. Conditions: 10 µM.
In assay [13] the test system is RPMI-8226 leukemia. Conditions: 10 µM unless noted.
The subject of assay [14] is SK-OV-3 ovarian. The settings on record: 10 µM unless noted.
Assay [15] relates to BT-549 breast. The settings on record: 10 µM.
Assay [16] deals with SW-620 colon. Conditions: 10 µM unless noted.
The subject of assay [17] is HCT-116 colon. The settings on record: 10 µM unless noted.
The test system of assay [18] is NCI-H522 lung. The settings on record: 10 µM unless noted.
Assay [19] relates to LOX IMVI melanoma. The settings on record: 10 µM unless noted.

Each structure is given as a SMILES string. About 83,000 compounds went through this panel and 20% of them were active in at least one assay; those are over-represented in the sample as a whole.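 Assay: single dose, 48 h. Readout: percent growth (0 = no net growth; negative = cell death). Active: <10.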 Active and inactive are the calls of the source.

In the case of `N#C[Se]CCCNS(=O)(=O)C1CC2C=CC1C2` (stereo not drawn), the growth was -73.1% (active) in assay [1]; -39% (active) in [2]; -55.5% (active) in [3]; -90% (active) in assay [4]; -47.9% (active) in [5]; -76.6% (active) in assay [6]. Besides, the growth is -96% (active) in assay [7]; -66.4% (active) in [8]; -99.1% (active) in assay [9]; 17.4% (inactive) in assay [10]; 5.9% (active) in [11]; 7.66% (active) in assay [12]. For the same molecule, the growth is -29.5% (active) in assay [13]; -36.4% (active) in [14]; -71.3% (active) in assay [15]; 1.26% (active) in assay [16]; -31.9% (active) in assay [17].

Consider `COP(=S)(OC)Oc1ccc(SC)c(C)c1`, for which the growth was 72.6% (inactive) in [1]; 94.8% (inactive) in assay [18]; 101% (inactive) in assay [2]; 105% (inactive) in [3]; 107% (inactive) in [4]; 101% (inactive) in [5]. In addition, the growth in [6] is 100% (inactive); in [19] it was 93.3% (inactive); in assay [7], 106% (inactive); in [9] it was 92.6% (inactive); in assay [10], 113% (inactive); in assay [14] it was 100% (inactive). Moreover, the figures for the growth in [15], in assay [16] and in assay [17] were 83.9% (inactive), 106% (inactive) and 103% (inactive), respectively.

In the case of `c1ccc(CCN2CCCCC2Cc2ccccc2)cc1` (stereo not drawn), the growth in [1] is 100% (inactive); in [18], 83.5% (inactive); in assay [3], 97.7% (inactive); in assay [4] it was 117% (inactive); in assay [5], 94.7% (inactive); in [6], 98.5% (inactive). Further, the growth was 90.9% (inactive) in assay [19]; 96.6% (inactive) in [8]; 105% (inactive) in assay [10]; 92.7% (inactive) in assay [11]; 88.5% (inactive) in [12]; 107% (inactive) in assay [13]. Besides, the growth is 106% (inactive) in assay [14], 111% (inactive) in assay [15], 107% (inactive) in assay [16] and 78.1% (inactive) in assay [17].

In the case of `OC1(c2ccc(Cl)cc2Cl)c2ccccc2C2=NCCN21` (stereo not drawn), the growth in assay [1] is -2.5% (active); in [2], 90.6% (inactive); in [3], 100% (inactive); in assay [4], -13% (active); in [5] it was 102% (inactive); in [6], 89.5% (inactive). In addition, the growth in [7] was 97.9% (inactive); in assay [8], 76.6% (inactive); in assay [9], -21.8% (active); in assay [10], 90.5% (inactive); in [11], 78.9% (inactive); in [12], 80.5% (inactive). The growth in assay [13] was 82.3% (inactive); in [14] it was 89.5% (inactive); in assay [15], 93.5% (inactive); in assay [16], 92.7% (inactive); in assay [17], 78.8% (inactive).

As for `CO[C@@H]([CH2][Hg][S]C#N)[C@@H]([CH2][Hg][S]C#N)OC`, the growth in assay [1] was 76.2% (inactive); in assay [18], 48.1% (inactive); in [2] it was 66.2% (inactive); in [3], 104% (inactive); in [4], 57.8% (inactive); in [7], 112% (inactive). The growth in assay [8] is 133% (inactive); in assay [10], 42.5% (inactive); in assay [11], 101% (inactive); in assay [12], 66.5% (inactive); in [13] it was 94.6% (inactive); in assay [15] it was 107% (inactive). The growth in [16] is 22.3% (inactive); in assay [17], -100% (active).

Take `CCOC(=O)/C(C#N)=C/c1ccc(N(CCCl)CCCl)cc1`: the growth in [1] was 67.6% (inactive); in assay [2], 112% (inactive); in [3], 99.7% (inactive); in [4], 93.3% (inactive); in assay [5], 105% (inactive); in assay [6], 92% (inactive). Besides, the growth in assay [8] was 91.4% (inactive); in assay [9] it was -9.24% (active); in assay [11], 84.7% (inactive); in assay [12], 30.3% (inactive); in [13], 88.4% (inactive); in [14] it was 92.6% (inactive). The growth in [16] was 87.3% (inactive); in [17], 97% (inactive).

With `Cc1cc(CCl)c(C)cc1CCl`, the growth in assay [1] was 79.3% (inactive); in assay [18] it was 55.5% (inactive); in [3] it was 82.9% (inactive); in assay [4], 93.3% (inactive); in assay [5], 45.1% (inactive); in assay [6], 40.2% (inactive). Also, the growth in assay [7] is 106% (inactive); in assay [8], 37.3% (inactive); in assay [9] it was 5.81% (active); in [10], 19.7% (inactive); in assay [11] it was 29.7% (inactive); in assay [12] it was 11.9% (inactive). In addition, the growth was 26.4% (inactive) in assay [13], 73.9% (inactive) in [14], 59.9% (inactive) in assay [16] and 50.9% (inactive) in assay [17].

Turning to `O=C(c1cccs1)C1NO[N+]([O-])=C1c1cccs1` (stereo not drawn), the growth in [1] is -35.9% (active); in [18], -92.1% (active); in [2], 6.64% (active); in assay [3], -55.3% (active); in assay [4] it was -25.1% (active); in [5] it was -40.2% (active). For the same molecule, the growth in assay [6] was 64% (inactive); in [19], -100% (active); in [7], 102% (inactive); in assay [8], -46.8% (active); in assay [9], -62.9% (active); in [10], -40.3% (active). Moreover, the growth is 38.5% (inactive) in [11]; 22.4% (inactive) in assay [12]; 14.1% (inactive) in assay [13]; 118% (inactive) in assay [14]; 88.7% (inactive) in assay [15]; -91.9% (active) in assay [16]. Besides, the growth in [17] was 25.6% (inactive).

On to `CC(C)(NC(=O)c1nn(CCCCCF)c2ccccc12)c1ccccc1`, for which the growth in [1] is 68.6% (inactive); in assay [18], 64.3% (inactive); in assay [3] it was 108% (inactive); in assay [4], 112% (inactive); in assay [5], 85.5% (inactive); in assay [19], 96.3% (inactive). Also, the growth in assay [8] was 103% (inactive); in assay [10], 82.5% (inactive); in assay [11] it was 71.9% (inactive); in [12], 85.2% (inactive); in assay [13], 78.6% (inactive); in assay [14], 87.8% (inactive). Moreover, the growth in assay [15] is 73.5% (inactive); in assay [16], 102% (inactive); in assay [17], 66.9% (inactive).

As to `COc1ccccc1N1CCN(CCc2c[nH]c3cc4c(cc23)OCO4)CC1`, the growth was -8.6% (active) in assay [1]; 72% (inactive) in [18]; 74.7% (inactive) in assay [2]; 92% (inactive) in [3]; 75.8% (inactive) in assay [4]; 68.9% (inactive) in [5]. Moreover, the growth in assay [19] is 60.4% (inactive); in [7], 77.7% (inactive); in [9], 75.5% (inactive); in [10], 75.4% (inactive); in assay [11] it was 84.7% (inactive); in assay [13] it was 47.1% (inactive). Besides, the figures for the growth in assay [15], in assay [16] and in [17] were 84.2% (inactive), 88.6% (inactive) and 42.5% (inactive), respectively.
